The text below walks through data of PubChem BioAssay.

Molecules are shown by their SMILES. Activity calls are given as the source filed them. Unless noted, the rule behind the calls is not given here.

Experiment [1] relates to Wnt5a (protein binding on small-molecule microarray). Briefly: small molecules binding Wnt5a protein – biophysical, small-molecule microarray, 635/667 nm fluorescence, primary screen (AID 1142).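 Note: fluorescence read at 667 nm with signal to noise per printed feature.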 The note with it: 635 nm fluorescence, higher = more signal.
Experiment [2] can be described thus: ATP-based viability of Huh7 replicon cells – cell-based, CellTiter-Glo luminescence, basal, 48 h, cytotoxicity control for HCV replication inhibitor project, primary screen (AID 1143).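 Note: Huh7 hepatoma cells carrying a hepatitis C replication reporter with no stimulus; test concentration not given here.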 The note with it: higher = more signal, called active from +8 up or from −8 down.
The nature of experiment [3]: Pseudomonas biofilm growth suppression – PAO1 strain, BacTiter-Glo luminescence, LB-PBS, primary screen (AID 1144). The note with it: P. aeruginosa PAO1 biofilm, 12 h, higher = more signal.
A short description of experiment [4]: basal CRE-LacZ reporter activity in PC12 – cell-based, unstimulated, primary screen (AID 1145). The note with it: no forskolin, luminescence, 4.5 h, higher = more signal, called active from +8 up or from −8 down.
The nature of experiment [5]: forskolin-driven CRE-LacZ activity in PC12 – cell-based, CRE-LacZ reporter, forskolin-stimulated, primary screen (AID 1146).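 Note: PC12 cells with 6xCRE LacZ reporter stimulated by forskolin 10 µM; beta-galactosidase reporter signal reflecting CREB driven transcription.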 The note with it: luminescence, 4.5 h, higher = more signal, called active from +8 up or from −8 down.
The target of experiment [6] is Streptavidin (Streptomyces avidinii) (UniProt P22629). Briefly: compounds binding control protein streptavidin – biophysical, small-molecule microarray, 635/667 nm fluorescence, artefact control for SMM compound annotation, primary screen (AID 1147).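 Note: signal reflects streptavidin binding to arrayed compounds as a control protein.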 The settings on record: higher = more signal.
Streptavidin (Streptomyces avidinii), sequence (P22629 whole entry, looked up): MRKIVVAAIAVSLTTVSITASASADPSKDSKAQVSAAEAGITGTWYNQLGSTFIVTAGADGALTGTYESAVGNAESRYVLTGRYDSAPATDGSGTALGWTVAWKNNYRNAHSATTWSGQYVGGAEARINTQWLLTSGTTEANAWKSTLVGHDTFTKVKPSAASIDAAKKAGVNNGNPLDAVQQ
The nature of experiment [7]: probe aInhba binding on compound microarray – biochemical, small-molecule microarray, 635/667 nm fluorescence, primary screen (AID 1148).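 Note: score merges 667nm spot fluorescence with signal-to-noise for antibody binding to printed compounds.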 The note with it: higher = more signal.
The target in experiment [8] is Torsin-1A (Homo sapiens) (UniProt O14656). Briefly: TOR1A wild-type binding on microarray – cell lysate, small-molecule microarray, lysate, 635/667 nm, primary screen (AID 1149). The settings on record: COS7 hTOR1A-WT lysate, 635 nm fluorescence, higher = more signal.
Torsin-1A (Homo sapiens), sequence (O14656 whole entry, looked up): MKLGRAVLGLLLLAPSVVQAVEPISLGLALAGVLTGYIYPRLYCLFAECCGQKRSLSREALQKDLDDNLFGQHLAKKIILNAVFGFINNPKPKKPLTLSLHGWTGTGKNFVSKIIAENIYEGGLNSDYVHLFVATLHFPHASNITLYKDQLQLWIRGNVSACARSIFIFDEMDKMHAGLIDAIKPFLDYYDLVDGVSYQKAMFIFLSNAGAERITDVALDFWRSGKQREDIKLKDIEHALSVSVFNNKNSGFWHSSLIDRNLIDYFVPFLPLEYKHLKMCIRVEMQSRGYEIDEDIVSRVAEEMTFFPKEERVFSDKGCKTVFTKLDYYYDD
The target is the same in experiment [9]. Briefly: torsin A mutant lysate binding on microarrays – cell lysate, small-molecule microarray, COS7 lysate, 635/667 nm fluorescence, primary screen (AID 1150).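 Note: score pools 667 nm emission and signal to noise measuring lysate protein binding.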 The note with it: COS7 hTOR1A mutant lysate, 635 nm fluorescence, higher = more signal.
Experiment [10] has as its system Sonic hedgehog protein (Shh). The experiment in a line: Sonic hedgehog microarray binding compounds – biochemical, small-molecule microarray, 635/667 nm fluorescence, primary screen (AID 1151).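 Note: Shh protein binding to compounds spotted on small-molecule microarray slides; score combines spot fluorescence intensity with signal-to-noise across triplicate slides.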 The note with it: 635 nm fluorescence, higher = more signal.

For the molecule `C[C@@H](c1ccccc1)N1C(=O)[C@H]2[C@H]3[C@H](O)[C@H](O)CC(=NO[C@@H]4O[C@H](CO)[C@@H](O)[C@H](O)[C@H]4O)[C@@H]3CC[C@H]2C1=O`, the composite z-score in experiment [1] is 0.0794; in experiment [6] it was 0.238; in experiment [7] it was -0.0626; with Torsin-1A (Homo sapiens) [8] it was 1.1; in the experiment with Torsin-1A (Homo sapiens) [9] it was 0.907; in [10], 0.116. In addition, the z-score is 0.401 (inactive) in experiment [2], -0.783 (inactive) in [3], -0.566 (inactive) in experiment [4] and 0.331 (inactive) in [5].
Consider `CC(C)=CCCC(C)=CCON=C1C[C@@H](O)[C@@H](O)[C@@H]2[C@@H]3C(=O)N(C4CCCCC4)C(=O)[C@@H]3CC[C@@H]12`, for which the composite z-score in experiment [1] is 0.24; in experiment [6] it was -0.0037; in experiment [7], -0.0719; in the experiment with Torsin-1A (Homo sapiens) [8], 0.184; with Torsin-1A (Homo sapiens) [9], 0.288; in experiment [10] it was 1.08. In addition, the z-score in [2] is -0.592 (inactive); in [3], 0.233 (inactive); in experiment [4] it was 0.517 (inactive); in experiment [5], 0.13 (inactive).
For `O=c1n(Cc2cc3c(cc2Cl)OCO3)c(=O)n2n1CC[C@@H]1C(=NOC[C@@H](O)COCc3ccco3)[C@H]3O[C@H]3[C@@H](O)[C@@H]12`, the composite z-score in [1] was determined as 0.127; in experiment [6], 1.02; in experiment [7] it was 0.0084; with Torsin-1A (Homo sapiens) [8] it was 0.365; with Torsin-1A (Homo sapiens) [9], 0.156; in experiment [10], 0.344. In addition, the z-score in experiment [2] is 0.376 (inactive); in experiment [3], -1.11 (inactive); in [4], 0.975 (inactive); in experiment [5], 0.819 (inactive).
With `Cc1ccc(S(=O)(=O)n2c3ccccc3c3nnc(C(=O)c4ccccc4)nc32)cc1`, the composite z-score in [1] was 0.19; in [6], -0.237; in experiment [7], 0.0998; in the experiment with Torsin-1A (Homo sapiens) [8] it was 0.0855; in the experiment with Torsin-1A (Homo sapiens) [9], -0.292; in experiment [10], 0.766. Moreover, the z-score in experiment [2] is -0.472 (inactive); in [3], -0.673 (inactive); in [4] it was 1.38 (inactive); in [5], -1.15 (inactive).
On to `CCCNC(=O)OC[C@H]1O[C@H](CCON=C(C)CCC(=O)OC[C@H]2O[C@H](c3ccccc3)C=C[C@@H]2Oc2ccc(OC)cc2)C=C[C@@H]1Oc1ccc(OC)cc1`, for which the composite z-score is -0.109 in [1]; 0.728 in [6]; -0.125 in experiment [7]; -0.694 with Torsin-1A (Homo sapiens) [8]; -0.243 with Torsin-1A (Homo sapiens) [9]; -0.137 in experiment [10]. The z-score in experiment [2] was -1.13 (inactive); in experiment [3], -0.665 (inactive); in experiment [4] it was -0.478 (inactive); in experiment [5], 0.913 (inactive).
Consider `CCCNC(=O)OC[C@H]1O[C@H](c2ccccc2)C=C[C@@H]1Oc1ccc(OC)cc1`, for which the composite z-score is -0.0663 in experiment [1]; 1.48 in experiment [6]; -0.0719 in [7]; -0.131 in the experiment with Torsin-1A (Homo sapiens) [8]; 0.144 with Torsin-1A (Homo sapiens) [9]; 0.0199 in [10]. The z-score was -0.234 (inactive) in experiment [2], 0.404 (inactive) in experiment [3], 0.735 (inactive) in experiment [4] and -0.353 (inactive) in experiment [5].
Regarding `CC[C@@H](c1ccccc1)n1c(=O)n2n(c1=O)[C@H]1[C@H](O)[C@@H]3O[C@@H]3C(=NOC[C@@H](O)COCc3ccco3)[C@H]1CC2`, the composite z-score in experiment [1] is 0.112; in experiment [6], -0.715; in experiment [7], -0.257; with Torsin-1A (Homo sapiens) [8], -0.354; with Torsin-1A (Homo sapiens) [9], -0.517; in experiment [10], 1.07. For the same molecule, the z-score is 0.456 (inactive) in [2], 0.232 (inactive) in [3], 0.704 (inactive) in experiment [4] and 0.427 (inactive) in experiment [5].
As for `CCOC(=O)[C@H](CC(C)C)NC(=O)CCC1CC(OC(=O)NCCc2ccc(F)cc2)CC2(CCCC(COC(=O)NCCOc3ccccc3)O2)O1` (stereo not given in full), the composite z-score in [1] was 0.32; in experiment [6] it was 0.939; in experiment [7], 0.336; in the experiment with Torsin-1A (Homo sapiens) [8] it was 0.0137; with Torsin-1A (Homo sapiens) [9], 0.15; in experiment [10], 1.01. Moreover, the z-score in experiment [2] was -1.81 (inactive); in [3], -0.446 (inactive); in experiment [4] it was 0.469 (inactive); in experiment [5], 0.127 (inactive).
Regarding `COc1cccc([C@H]2Oc3ccc(OC)cc3C(=NOC[C@@H](O)COCc3ccco3)[C@@H]2O)c1`, the composite z-score in [1] is -0.217; in experiment [6], -0.903; in experiment [7] it was -0.205; in the experiment with Torsin-1A (Homo sapiens) [8] it was -1.7; with Torsin-1A (Homo sapiens) [9], -1.38; in experiment [10], -0.0734. The z-score in [2] is -0.564 (inactive); in [3], 0.357 (inactive); in experiment [4], 4.9 (inactive); in experiment [5] it was 0.493 (inactive).
Take `C[C@H](ON=C1[C@H]2CCn3c(=O)n(-c4ccccc4)c(=O)n3[C@H]2[C@H](O)[C@@H]2O[C@H]12)c1cn([C@H](CO)Cc2ccccc2)nn1`: the composite z-score was 0.087 in experiment [1]; 1.19 in experiment [6]; -0.154 in [7]; 0.421 with Torsin-1A (Homo sapiens) [8]; 0.295 in the experiment with Torsin-1A (Homo sapiens) [9]; 0.248 in [10]. Moreover, the z-score in [2] is 1.92 (inactive); in experiment [3], 0.285 (inactive); in experiment [4], -0.324 (inactive); in experiment [5], 0.578 (inactive).
With `Cc1ccc(S(=O)(=O)N[C@@H]2COC(=O)[C@@H](C)COC(=O)CC=C[C@H]2C)cc1`, the composite z-score in experiment [1] was -0.278; in [6], 0.095; in [7], 0.0633; with Torsin-1A (Homo sapiens) [8], 0.399; in the experiment with Torsin-1A (Homo sapiens) [9] it was 0.366; in [10], 0.472. Further, the z-score in experiment [2] was 0.215 (inactive); in experiment [3] it was -0.736 (inactive); in experiment [4], -0.116 (inactive); in [5] it was -0.549 (inactive).
`CCOC(=O)[C@H](Cc1ccccc1)NC(=O)CCC1CC(OC(=O)NCCc2ccc(F)cc2)CC2(CCCC(COC(=O)NCCCN3CCCC3=O)O2)O1` (stereo not given in full): the composite z-score in experiment [1] is 0.126; in experiment [6], 0.625; in experiment [7], -0.206; with Torsin-1A (Homo sapiens) [8] it was 0.144; with Torsin-1A (Homo sapiens) [9] it was 0.321; in experiment [10], 0.733. The z-score in [2] is -1.04 (inactive); in experiment [3], -1.68 (inactive); in [4] it was -0.165 (inactive); in experiment [5], 0.0137 (inactive).
Regarding `O=C1C[C@@H](O)[C@@H](O)[C@@H]2[C@@H]3C(=O)N(C[C@@H]4CCCO4)C(=O)[C@@H]3CC[C@H]12`, the composite z-score is 0.288 in [1]; 0.168 in experiment [6]; -0.128 in [7]; 0.34 with Torsin-1A (Homo sapiens) [8]; 0.068 with Torsin-1A (Homo sapiens) [9]; 0.46 in experiment [10]. For the same molecule, the z-score in experiment [2] was 0.114 (inactive); in experiment [3], 0.54 (inactive); in experiment [4], 0.517 (inactive); in experiment [5] it was -0.105 (inactive).
Take `COC(=O)[C@@H]1CC[C@H](C)[C@@H](c2ccc(C)cc2)N1C(=O)c1ccc(C=NOC[C@@H](C)[C@H](OCc2ccccc2)C(C)C)cc1`: the composite z-score in experiment [1] was 0.156; in experiment [6] it was 0.409; in [7], -0.018; with Torsin-1A (Homo sapiens) [8], 0.0707; with Torsin-1A (Homo sapiens) [9] it was 0.537; in [10], 1.28. Also, the z-score in experiment [2] is -1.17 (inactive); in [3] it was 0.978 (inactive); in experiment [4], 6.15 (inactive); in experiment [5] it was -0.207 (inactive).
